Experimental data from ChEMBL document CHEMBL4808148, “HDAC6 screening dataset using tau-based substrate in an enzymatic assay yields selective inhibitors and activators” (2021).
The campaign covered roughly 5,600 compounds. About 150 (2.7%) showed an effect of 50% or more. Only a selection was taken, and strong results are over-represented in it overall.

Target: T1, Protein deacetylase HDAC6 (Homo sapiens) (UniProt Q9UBN7)
T1 sequence (whole entry): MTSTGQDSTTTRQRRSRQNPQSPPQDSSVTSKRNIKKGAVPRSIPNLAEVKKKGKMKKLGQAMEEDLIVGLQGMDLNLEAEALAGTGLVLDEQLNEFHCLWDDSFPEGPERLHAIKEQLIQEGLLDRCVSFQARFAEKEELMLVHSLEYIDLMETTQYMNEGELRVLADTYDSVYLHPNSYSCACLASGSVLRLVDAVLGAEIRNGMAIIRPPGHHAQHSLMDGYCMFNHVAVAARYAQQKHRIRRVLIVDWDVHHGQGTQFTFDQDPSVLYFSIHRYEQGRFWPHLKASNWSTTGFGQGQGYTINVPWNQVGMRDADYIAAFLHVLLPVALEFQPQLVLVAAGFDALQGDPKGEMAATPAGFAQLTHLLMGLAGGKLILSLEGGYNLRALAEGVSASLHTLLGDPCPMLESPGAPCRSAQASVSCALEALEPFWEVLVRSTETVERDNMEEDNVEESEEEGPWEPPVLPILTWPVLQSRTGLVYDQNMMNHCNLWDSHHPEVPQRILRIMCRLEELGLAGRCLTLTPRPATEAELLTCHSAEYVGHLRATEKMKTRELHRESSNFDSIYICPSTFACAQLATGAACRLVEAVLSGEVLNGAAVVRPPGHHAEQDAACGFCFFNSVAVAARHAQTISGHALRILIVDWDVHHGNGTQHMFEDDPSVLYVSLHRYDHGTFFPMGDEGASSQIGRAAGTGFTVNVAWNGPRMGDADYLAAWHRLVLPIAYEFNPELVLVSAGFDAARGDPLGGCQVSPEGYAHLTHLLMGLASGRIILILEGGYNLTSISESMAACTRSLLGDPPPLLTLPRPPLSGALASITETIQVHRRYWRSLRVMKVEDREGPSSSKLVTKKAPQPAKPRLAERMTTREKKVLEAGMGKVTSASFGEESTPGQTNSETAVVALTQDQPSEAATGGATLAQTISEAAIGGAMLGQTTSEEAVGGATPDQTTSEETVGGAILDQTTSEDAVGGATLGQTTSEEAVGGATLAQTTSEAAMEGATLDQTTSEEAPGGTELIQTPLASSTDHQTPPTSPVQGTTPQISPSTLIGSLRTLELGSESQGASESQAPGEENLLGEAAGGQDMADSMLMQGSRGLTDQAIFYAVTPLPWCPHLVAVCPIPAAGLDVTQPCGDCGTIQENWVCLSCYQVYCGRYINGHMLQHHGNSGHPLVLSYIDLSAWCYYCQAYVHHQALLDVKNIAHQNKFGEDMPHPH
Details: at 10 µM

Row | SMILES | inhibition
1 | COc1ccc(Oc2c(Cl)cnn(C3c4ccccc4-c4ccccc43)c2=O)cc1 | 3.12%
2 | O=C1c2ccccc2C(=O)C1c1ccc(Cl)cc1 | -0.61%
3 | CCCCOc1ccc(C(=O)Nc2ccc(F)cc2F)cc1 | 49%
4 | COc1ccc(C2CC(c3ccccc3)=NN2c2ccc(S(N)(=O)=O)cc2)cc1 (stereo unspecified) | -2.13%
5 | COc1cc2c(cc1OC)CN(C(=O)[C@@H](NCc1ccncc1)C(C)(C)C)CC2 | -4.01%
6 | O=C(O)Cc1cccc2c(=O)cc(-c3ccccc3)oc12 | 2.51%
7 | NS(=O)(=O)c1ccc(S(=O)(=O)Nc2cccc3c(Cl)c[nH]c23)cc1 | 79.5%
8 | C#Cc1cccc(Nc2ncnc3cc(OC)c(OCCCCCCC(=O)NO)cc23)c1 | 94.6%
9 | CCNC(=O)CC[C@@H](N)C(=O)O | -3.08%
10 | CCN(CC)Cc1ccc(Nc2ccnc3cc(Cl)ccc23)cc1O | 0.37%
11 | O=C(c1cc(C2CC2)on1)N(C1CCCCC1)C1CCCCC1 | 9.33%
12 | COC(=O)c1ccc(O)cc1 | 11.4%
13 | COc1cc2nc(N3CCN(C(=O)COc4c(OC)cccc4C(C)C)CC3)nc(N)c2cc1OC | 4.56%
14 | CCC(C(=O)O)c1ccc(CC(C)C)cc1 (stereo unspecified) | 5.56%
15 | O=C(O)CCCc1ccccc1 | -4.8%
16 | Nc1ccc(S(N)(=O)=O)cc1 | -5.55%
17 | O=C(O)[C@H](Cc1c[nH]c2ccccc12)N1C(=O)c2ccccc2C1=O | 3.67%
18 | CCCCCCCCCCCCCCCC[n+]1ccn(Cc2ccccc2)c1C | -2.57%

Row | SMILES | inhibition
19 | Oc1cccc(-c2c3nc(c(-c4cccc(O)c4)c4ccc([nH]4)c(-c4cccc(O)c4)c4nc(c(-c5cccc(O)c5)c5ccc2[nH]5)CC4)C=C3)c1 | 2.63%
20 | Clc1cccc(Cl)c1CSc1nnc(-c2cnccn2)s1 | 5.02%
21 | COc1cc2ncc(-c3ccccc3)nc2cc1OC | 97.5%
22 | COC(=O)[C@H](CC(C)C)NC(=O)c1ccc(NC[C@@H](N)CS)cc1-c1cccc2ccccc12 | 3.13%
23 | CCc1nn(CCO)c(CC)c1Oc1cc(C#N)cc(C#N)c1 | -5.93%
24 | Nc1nc(N)c2nc(-c3cccc(O)c3)cnc2n1 | 66.2%
25 | O=C(O)c1cc(N2N=C(C(F)(F)F)/C(=C/c3ccc(-c4ccccc4)o3)C2=O)ccc1Cl | -1.26%
26 | Cc1ccc(C)c(OCCCC(C)(C)C(=O)O)c1 | 4.07%
27 | O=c1c(O)c(-c2ccc(O)cc2O)oc2cc(O)cc(O)c12 | 2.84%
28 | O=C1Nc2ccccc2C2=NC(CN3CCN(c4ccccc4)CC3)CN12 (stereo unspecified) | -3.43%
29 | COc1cc2c(cc1OC)-c1c(C)c3ccc(OC)c(OC)c3c[n+]1CC2 | -0.34%
30 | CN(C)c1ccc(/C=C2\C(=O)Nc3ccccc32)cc1 | 96.3%
31 | CNC(=O)c1c(C)oc2cc(Oc3ncnc4cc(OC)c(OC)cc34)ccc12 | 14.7%
32 | NC(=O)CCCCn1ccc(/N=C(\N)NCC(F)(F)F)n1 | -7.78%
33 | NCCNc1ccc(NCCN)c2c1C(=O)c1ccncc1C2=O | 62.5%
34 | Cn1nc(-c2ccc(C(F)(F)F)cc2)nc2c(=O)n(C)c(=O)nc1-2 | 82.8%
35 | CCCCc1nc2cc(/C=C/C(=O)NO)ccc2n1CCN(CC)CC | 97.3%
36 | N#Cc1cc(F)cc(-c2nc(-c3ccc(F)cn3)no2)c1 | 42%
